Shown are actives, neighbours in structure and some others; about 4.1% of the full set was active somewhere.
UHRF1 binding – human UHRF1 methylated DNA binding inhibitors; 370,000 tested, 0.75% active; UHRF1 binding to methylated oligo, TR-FRET; Q96T88; inhibition, % at 4.4 µM; in the data active = inhibition above about 21%;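 also: UHRF1 SRA domain binding a hemimethylated CpG hairpin DNA probe; 0% = median of test compound wells and 100% = reference inhibitor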
LEDGF integ inh – blocks HIV-1 LEDGF/p75-dependent DNA integration; 370,000 tested, 0.64% active; AID 743269; TR-FRET IN-LEDGF/p75 DNA integration, Eu/Cy5; inhibition, % at 3.7 µM;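 active = inhibition above the screen-wide mean plus 3 SD, cut at about 13% in these data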;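 also: signal is the Cy5 over europium emission ratio at 671 and 618 nm; 0% = plate median of compound wells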
MBD2 DNA inh – MBD2-methylated oligo binding inhibition | 370,000 tested, 0.31% active | inhibition, % at 4.4 µM | TR-FRET, MBD2 binding to methylated oligonucleotide | AID 686964; in the data active = inhibition above about 13%
ABHD5 PLIN5 PPI – inhibitors of human ABHD5-perilipin-5 interaction; Q00G26+Q8WTS1; Split G. princeps luciferase complementation, luminescence, 4 h; inhibition, % at 4 µM; 360,000 tested, 0.78% active; AID 602281;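 active = inhibition above the mean inhibition across every tested compound plus 3 SD, cut at about 22% in these data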;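 also: 0% = DMSO only wells and the 100% control is not disclosed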
Target sequence (Q00G26 whole entry, looked up): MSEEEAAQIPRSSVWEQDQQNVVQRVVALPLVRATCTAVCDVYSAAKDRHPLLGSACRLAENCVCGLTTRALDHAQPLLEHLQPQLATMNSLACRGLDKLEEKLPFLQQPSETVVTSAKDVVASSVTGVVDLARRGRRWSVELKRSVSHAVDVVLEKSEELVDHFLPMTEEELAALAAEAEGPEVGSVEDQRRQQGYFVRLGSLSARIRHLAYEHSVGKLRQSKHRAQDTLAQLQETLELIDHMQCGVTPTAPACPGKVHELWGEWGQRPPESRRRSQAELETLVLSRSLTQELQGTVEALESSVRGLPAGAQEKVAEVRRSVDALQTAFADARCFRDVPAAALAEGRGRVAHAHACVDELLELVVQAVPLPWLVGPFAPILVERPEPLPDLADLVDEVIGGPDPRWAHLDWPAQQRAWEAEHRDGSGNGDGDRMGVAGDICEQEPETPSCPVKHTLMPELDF
Target sequence (Q8WTS1 whole entry, looked up): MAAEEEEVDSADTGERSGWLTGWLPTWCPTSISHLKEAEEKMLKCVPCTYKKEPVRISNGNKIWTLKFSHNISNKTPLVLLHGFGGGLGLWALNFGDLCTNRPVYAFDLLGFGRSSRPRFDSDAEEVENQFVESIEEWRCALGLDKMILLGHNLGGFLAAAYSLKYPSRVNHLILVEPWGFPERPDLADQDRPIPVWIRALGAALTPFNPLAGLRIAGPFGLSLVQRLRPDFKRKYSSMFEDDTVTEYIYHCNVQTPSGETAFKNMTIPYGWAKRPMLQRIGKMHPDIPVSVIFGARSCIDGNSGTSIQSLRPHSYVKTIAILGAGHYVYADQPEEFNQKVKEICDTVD
PRMT1 inh – PRMT1 (human) inhibition, primary screen | recombinant PRMT1, activity-based probe fluorescence polarization | AID 652257 | inhibition, % at 2.79 µM | 370,000 tested, 1.3% active;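 active = inhibition above about 21% made by adding two undisclosed values, limit read from the data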
rCAG binder – molecules binding r(CAG) RNA repeats. r(CAG) RNA repeat, TO-PRO-1 dye displacement fluorescence. inhibition, % at 3 µM. 370,000 tested, 1.3% active;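 active = inhibition above the plate cutoff, the mean of all test compounds on that plate plus 3 SD, cut at about 35% in these data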;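 also: 0% = DMSO alone and 100% = 100 µM mitoxantrone as full dye displacement; higher means more dye released from RNA so lower well fluorescence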
ABHD5 PLIN5 conf – confirmation of human ABHD5-PLIN5 interaction inhibitors | shares compounds with ABHD5 PLIN5 PPI | AID 651612 | biochemical ABHD5-PLIN5 interaction, luminescence | inhibition, % at 4 µM | 2,200 tested, 67% active; in the data active = inhibition above about 23%;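 also: 0% = DMSO vehicle wells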
HNF4 split-luc – active in HNF4 split-luciferase counter-screen for ABHD5-PLIN5 inhibitors | AID 651674 | HNF4 dimerization, luminescence, biochemical | inhibition, % at 4 µM | shares compounds with ABHD5 PLIN5 PPI | 2,200 tested, 77% active;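 active = mean inhibition across replicate wells exceeding the computed hit threshold, cut at about 13% in these data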;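 also: light from luciferase halves that rejoin when HNF4 fusion proteins dimerize; 0% = DMSO only wells and the 100% control is not given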
* = called active by the depositor; nt = no result given.

SMILES | UHRF1 binding | LEDGF integ inh | MBD2 DNA inh | ABHD5 PLIN5 PPI | PRMT1 inh | rCAG binder | ABHD5 PLIN5 conf | HNF4 split-luc
Cc1ccc(S(=O)(=O)N[C@@H](Cc2ccccc2)C(=O)CCl)cc1 | 0 | 4 | 2 | 53* | 18 | 0 | 93* | 90*
COc1cccc(CNc2nc3cc(-c4ccc(C(=O)N5CCN(C)CC5)cc4)sc3c(=O)n2C)c1 | -1 | -1 | 2 | 24* | -2 | 4 | 6 | 11
CCn1c(=O)cc(N2CCN(c3cccc(C(F)(F)F)c3)CC2)[nH]c1=O | 1 | 2 | 1 | nt | -1 | nt | nt | nt
CN(C)CCC(=O)N1C/C(=C/c2ccccc2)C(=O)/C(=C\c2ccccc2)C1 | -3 | -8 | 2 | 96* | 11 | 0 | 103* | 106*
Cc1ccc(OCC(=O)N2N=C(c3ccc(Cl)cc3)CC2c2ccco2)c([N+](=O)[O-])n1 (configuration not stated) | -1 | -5 | 1 | 24* | 2 | 0 | 7 | 14*
O=C1C(=Cc2ccccc2[N+](=O)[O-])Cc2ccccc21 | -4 | -1 | -7 | 28* | 4 | 6 | 51* | 46*
CSC1=NC(C)(C)C=C(/C=C/c2ccc(Cl)cc2)N1 | 8 | 1 | -2 | 24* | 4 | 6 | 45* | 43*
CN(C)c1ccc(N=Nc2ccc(S(N)(=O)=O)cc2)cc1 | 0 | -1 | -9 | 7 | -3 | 15 | nt | nt
COc1ccccc1-c1cc(C(F)(F)F)nc(S(=O)(=O)CCCC(=O)Nc2cccnc2Cl)n1 | 2 | 1 | -5 | 32* | 3 | 2 | 51* | 69*
CCc1c(O)nc(SCC(=O)Nc2ccccc2OC)n(-c2ccccc2C)c1=O | 3 | -1 | -4 | 5 | 16 | 14 | nt | nt
C=C1C(=O)[C@]23C[C@H]1CC[C@H]2[C@]1(C)[C@@H](OC(C)=O)CC[C@@](C)(C(=O)OC)[C@H]1C[C@@H]3OC(C)=O | -4 | -1 | 1 | 56* | 7 | -3 | 71* | 98*
Cc1ccc(CN(C)C(=O)CCc2nc3sc4c(c3c(=O)[nH]2)CCCC4)o1 | 2 | -2 | -5 | 32* | 17 | 2 | 17 | 29*
CCOC(=O)Cc1csc2nc(-c3ccccc3)cn12 | 1 | 3 | -2 | nt | -2 | 3 | nt | nt
N#CC1=C(Nc2ccccc2Cl)SC2(CCCC2)NC1=O | nt | nt | nt | 33* | nt | nt | -2 | 19*
CCOC(=O)Nc1ccc2c(c1)N(C(=O)CCN1CCOCC1)c1ccccc1S2=O (configuration not stated) | 0 | 1 | -11 | 27* | 7 | -1 | 6 | 42*
CCOc1ccc(-n2c(SCC(=O)c3ccc4ccccc4c3)nnc2-c2cccc(Cl)c2)cc1 | 0 | 3 | -2 | nt | 1 | 15 | nt | nt
CCCC(=O)Nc1cc(C)c2c(=O)oc3ccccc3c2n1 | 0 | -4 | 1 | -4 | 7 | 3 | nt | nt
O=C1C(Sc2ccccc2)=C[C@@]2(O)CC[C@@H](O)[C@]1(Sc1ccccc1)[C@H]2O | 0 | 4 | -5 | 26* | 10 | 6 | 33* | 43*
Cc1cc(Sc2nnc(N)s2)c2ccccc2n1 | -4 | -2 | -3 | 23* | 2 | -1 | 38* | 58*
COc1cc(S(=O)(=O)N(Cc2cccnc2)Cc2ccco2)ccc1-n1cnnn1 | 21* | 9 | 11 | 14 | 2 | 5 | nt | nt
COc1cccc2c1NC(C(=O)O)C1CC=CC21 (configuration not stated) | nt | nt | nt | -4 | nt | nt | nt | nt
O=C1Nc2ccc(Br)cc2/C1=C/C(=O)c1ccccc1 | -1 | 0 | -8 | 85* | 11 | 15 | 88* | 80*
COc1ccc(C(C(=O)NC2CCCCC2)n2c(=O)c(-c3ccco3)nc3ccccc32)cc1 (configuration not stated) | -4 | 3 | -1 | 66* | 13 | 26 | 85* | 30*
Cc1occc1-c1nnc(SCC(=O)Nc2ccccn2)n1-c1ccccc1 | -1 | 2 | -5 | nt | -1 | 1 | nt | nt
COCCN(CC(=O)NC1CCCCC1)C(=O)/C=C/C(=O)c1ccc(OC)cc1O | 2 | -5 | 4 | 62* | 21 | -6 | 102* | 106*
SMILES | UHRF1 binding | LEDGF integ inh | MBD2 DNA inh | ABHD5 PLIN5 PPI | PRMT1 inh | rCAG binder | ABHD5 PLIN5 conf | HNF4 split-luc
Cc1[nH]nc(-c2ccc(O)cc2O)c1Oc1ccccc1 | -2 | -1 | 0 | 24* | -3 | 5 | 18 | 36*
Cc1sc2nc(SCC(=O)OC(C)C)n(C)c(=O)c2c1C | 2 | 0 | -2 | -1 | -1 | -1 | nt | nt
COC(=O)[C@]12C[C@H](CC(=O)NCc3ccccc3)C(=O)N(Cc3cccc4ccccc34)C1=C[C@H](COCc1ccccc1)O[C@@H]2C | 3 | 2 | -2 | nt | -4 | 10 | nt | nt
O=S(=O)(Nc1cccc(S(=O)(=O)N2CCOCC2)c1)c1ccc(Cl)s1 | 5 | -2 | 4 | 7 | -1 | 8 | nt | nt
CC(=C/C(=O)O)/C=C/c1ccco1 | 1 | 8 | -4 | 25* | 0 | 2 | 10 | 17*
C[C@]12c3[nH]c4cc(-c5ccco5)ccc4c3CCN1C(=O)[C@@H](CC(=O)NCCc1ccccn1)C[C@@H]2C(=O)N1CCCCC1 | -1 | -3 | 3 | 42* | 11 | 9 | 8 | 24*
O=S(=O)(c1ccccc1)N1CCN(S(=O)(=O)c2ccccc2)C1 | 0 | -1 | 1 | -3 | 0 | -1 | nt | nt
O=[N+]([O-])c1ccc(CN2CCOCCOCCN(Cc3ccc([N+](=O)[O-])cc3Cl)CCOCC2)c(Cl)c1 | -2 | 2 | -3 | nt | 0 | nt | nt | nt
Cc1ccc(S(=O)(=O)Nc2ccc3[nH]c(=O)[nH]c3c2)c(C)c1 | 6 | -3 | 10 | 0 | 7 | -1 | nt | nt
COc1cc(C=NN2CCN(C(c3ccccc3)c3ccccc3)CC2)cc(OC)c1OC(C)=O | 0 | -3 | 2 | nt | -1 | 6 | nt | nt
Cc1nc(NS(=O)(=O)c2ccccc2)sc1NC(=O)Nc1ccccc1 | 1 | -3 | -2 | -6 | -1 | 23 | nt | nt

Source: PubChem BioAssay
